Our source for the B-score and outcome values is PubChem BioAssay AID488977 (Johns Hopkins Ion Channel Center, 2010).

SMILES strings stand for the structures. Hit rate of the full screen: of about 310,000 compounds, about 1,500 (0.48%) were called active. The sample holds actives, similar compounds and a random draw of the others, so the mix is not that of the screen.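 Rule for the calls: active = initial fluorescence not abnormally high and integrated response B-score, plate-corrected, over 3 SD above library mean; inactive = the rest.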

For this assay, the target named is High affinity choline transporter 1 (Homo sapiens) (UniProt Q9GZV3). Kind of assay: CHT positive allosteric modulators, primary screen, cell-based, membrane potential dye, choline EC20 (AID 488977). The conditions noted are these: CHT-expressing cells, at 10 µM; B-score: active compounds read high, LV-AA mutant CHT in HEK293 cells unless noted; outcome: LV-AA mutant CHT in HEK293 cells unless noted.
Chain of High affinity choline transporter 1 (Homo sapiens) (Q9GZV3 whole entry, looked up): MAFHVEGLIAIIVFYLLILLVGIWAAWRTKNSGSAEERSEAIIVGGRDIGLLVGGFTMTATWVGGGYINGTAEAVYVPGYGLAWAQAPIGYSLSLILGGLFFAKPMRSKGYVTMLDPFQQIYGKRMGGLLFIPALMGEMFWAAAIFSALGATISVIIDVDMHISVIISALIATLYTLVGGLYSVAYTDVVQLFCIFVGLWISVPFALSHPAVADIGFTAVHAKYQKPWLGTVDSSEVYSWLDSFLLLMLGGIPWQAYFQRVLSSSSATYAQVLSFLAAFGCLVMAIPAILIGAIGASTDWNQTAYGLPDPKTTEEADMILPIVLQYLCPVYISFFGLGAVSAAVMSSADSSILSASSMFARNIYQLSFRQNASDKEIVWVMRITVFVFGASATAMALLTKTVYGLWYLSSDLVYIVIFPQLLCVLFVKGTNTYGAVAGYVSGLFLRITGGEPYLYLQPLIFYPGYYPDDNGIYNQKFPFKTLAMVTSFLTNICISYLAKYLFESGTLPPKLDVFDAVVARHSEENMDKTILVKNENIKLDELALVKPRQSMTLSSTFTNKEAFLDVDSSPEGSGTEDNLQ
On to `CCCCCn1c(=O)c(C(=O)Nc2c(C)n(C)n(-c3ccccc3)c2=O)c(O)c2ccccc21`, for which the B-score is 8.71 (active).

As for `CCN1CCN(c2ccc([N+](=O)[O-])cc2C#N)CC1`, the B-score entry is “inactive”.

Regarding `COC(=O)C1=C(c2ccccc2)C[C@@H]2CC[C@H]1N2C(=O)N1CCCCC1`, the B-score entry was “inactive”.

Consider `C=CC12CN(C)[C@@H]3C4CO[C@H](C[C@H]41)[C@]1(C(=O)Nc4ccccc41)[C@@H]32` (stereo not given in full), for which the B-score entry was “inactive”.

As to `COC(=O)C1=C(c2cc3ccccc3o2)C[C@@H]2CC[C@H]1N2C(=O)NC1CCCCC1`, the B-score entry is “inactive”.

`Cc1nc2ccc(N3CCN(C)CC3)cc2nc1C`: the B-score was 6.37 (active).

Regarding `CCCCn1c(=O)c(C(=O)Nc2ccccc2Cl)c(O)c2ccccc21`, the B-score result was “inactive”.

For the molecule `COC(=O)C1=C(c2cc3ccccc3s2)C[C@@H]2CC[C@H]1N2C(=O)NCCO`, the B-score entry is “inactive”.

For `CNCC(O)c1cc(F)c(OCc2ccccc2)c(OCc2ccccc2)c1F` (stereo not given), the B-score result was “inactive”.

On to `CC(=O)Nc1ccc(C(=O)C(Cc2ccccc2)N(C)C)cc1` (stereo not given), for which the B-score entry was “inactive”.

Consider `CN1CCN(c2cc(N3CCNCC3)ccc2[N+](=O)[O-])CC1`, for which the B-score was 8.44 (active).

On to `C/C(=N/O)c1ccc2ccc3ccccc3c2c1`, for which the B-score result is “inactive”.

For `O=[N+]([O-])c1cnc2ccc3ccccc3c2c1`, the B-score result is “inactive”.

In the case of `O=C(N/N=C/c1c(O)n(C2CC2)c(=S)[nH]c1=O)c1ccccc1Cl`, the outcome is “inactive [setting not given]”.

Turning to `CCCCCn1c(=O)c(C(=O)NCc2ccccc2)c(O)c2ccccc21`, the B-score entry was “inactive”.
